Assay results: publication PMC5540273 (PLoS ONE, 2017)

Tested on: FRK
Conditions: concentration: 1 μM,replicates: in singlicate; n = 1
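Further: KINOMEscan kinase panel screen.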

Row | SMILES | %Inh [%]
1 | C[C@@H](Oc1cc(-n2cnc3ccc(-c4ccncc4)cc32)sc1C(N)=O)c1ccccc1Cl [GSK483724] | 14
2 | NC(=O)Nc1sc(-c2ccc(F)cc2)cc1C(N)=O [GW789449] | 0
3 | CN(c1ccc2c(c1)nc(NCc1ccc(F)cc1)n2C)c1ccnc(Nc2ccc(CS(C)(=O)=O)cc2)n1.Cl [GW813244] | 77
4 | c1ccc(Oc2ccc(Nc3ccnc4ccc(-c5ccccn5)cc34)cc2)cc1 [GW407034] | 38
5 | CS(=O)c1ccc(-c2coc3ccc(-c4n[nH]c(=O)o4)cc23)cc1 (centres unmarked) | 0
6 | CCN1CCN(CCCC(=O)Nc2n[nH]c3nc(-c4ccc(O)cc4)c(Br)cc23)CC1 [SB-731579] | 0
7 | CC(=O)c1c(-c2ccncc2)[nH]c(-c2ccncc2)c1C [GW493036] | 0
8 | CSc1nccc(-c2c(-c3ccc(F)cc3)ncn2CCCN2CCOCC2)n1.Cl [SB-217146] | 0
9 | CN1CCN(CCNc2nc3cc(Oc4ccc(NC(=O)Nc5cc(C(F)(F)F)ccc5F)cc4)ccc3[nH]2)CC1.Cl.Cl [GW768504] | 69
10 | C[C@@H](Oc1cc(-n2cnc3cc(-c4ccncc4)ccc32)sc1C(N)=O)c1ccccc1Cl [GSK479719] | 15
11 | O=C(Nc1cccc(Oc2ccc3nccn3n2)c1)Nc1cccc(C(F)(F)F)c1 | 77
